# The whole screen tested about 2,100 compounds, of which about 480 (23%) were called active. About 5% were inconclusive and are not listed.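 The calls were made as follows: active = fitted curve reaches 40% activation at or below the top valid concentration, in every replicate test; inconclusive = replicate tests disagree on the call; inactive = the rest, including activity in the opposite direction.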 Not all results are given here. Entries with a potency or affinity are not part of this list.
# Test: PGC1a acetylation increase, cellular AlphaLISA – cell-based, cherry-picked samples, set 6, dose response (AID 720513);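 also: cells made to overexpress flag tagged PGC1a plus GCN5 acetyltransferase by viral infection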
# Conditions: U2OS PGC1a acetylation AlphaLISA, overnight, 0 = neutral, -100 = inhibitor control; series mostly up to 19.5 µM
row,Structure (SMILES),outcome
1,CC1=C(C(N)=O)C(c2ccccc2)n2nc(-c3ccncc3)nc2N1 (stereo unspecified),inactive
2,CCN(CC)C(=O)c1sc(NC(=O)c2ccncc2)c(C(=O)OC)c1C,inactive
3,Cc1nn(CC(=O)Nc2ccc(C(C)C)cc2)c(C)c1[N+](=O)[O-],inactive
4,CC(=O)Nc1ccc(NS(=O)(=O)c2ccc(C)cc2)cc1[N+](=O)[O-],inactive
5,COc1ccc(OC)c(N(CC(=O)Nc2ccccc2)S(C)(=O)=O)c1,inactive
6,COc1ccc(OC)c(CN2CCN(C(=O)c3ccc(NS(=O)(=O)c4cccc([N+](=O)[O-])c4)cc3)CC2)c1,inactive
7,COc1ccc(NC(=O)CN(C)C(=O)c2cnc(Cl)c(Cl)c2)cc1,inactive
8,CC(=O)Nc1cccc(OCC(=O)Nc2ccccc2)c1,inactive
9,CC(C)Cc1nnc(NC(=O)c2cc3c(s2)CCC3)s1,inactive
10,C[C@@H]1CN([C@@H](C)CO)C(=O)c2cc(NC(=O)Nc3cccc4ccccc34)ccc2O[C@@H](C)CCCCO[C@H]1CN(C)C(=O)NC1CCCCC1,inactive
11,N#Cc1ccc(C(c2ccc(C#N)cc2)n2cncn2)cc1,inactive
12,N#Cc1c(C#N)c(O)c2ccccc2c1O,inactive
13,OC[C@@H]1CN(Cc2ccccc2)C[C@H](n2cnc3c(NCc4ccc(F)cc4)ncnc32)O1,inactive
14,O=C(COc1ccc(Cl)cc1Cl)NCCCN1CCOCC1,inactive
15,COc1cc(NS(=O)(=O)c2ccc(N)cc2)nc(OC)n1,inactive
16,CN(C)S(=O)(=O)c1ccc(N2CCCC2)c(C(=O)NCc2cccc(C(F)(F)F)c2)c1,inactive
17,COc1ccc(NC(=O)N[C@@H]2CC[C@H](CCn3cc(-c4ccccc4F)nn3)O[C@H]2CO)cc1,inactive
18,COc1ccccc1C1c2c(C)nn(-c3ccccc3)c2NC(=O)C1NC(=O)c1ccccc1 (stereo unspecified),inactive
19,Cn1cnnc1Sc1ccc(/C=C/C(=O)c2ccc(O)cc2)cc1[N+](=O)[O-],inactive
20,O=C(Nc1ccc(F)cc1)c1ccccc1,inactive
21,O=C(Nc1ccc(F)cc1)N1CCCCN2[C@H](CO)[C@H](c3ccc(C#Cc4ccccc4)cc3)[C@H]2C1,inactive
22,CC(C)NC(=O)N(C)C[C@H]1OCCCC[C@@H](C)Oc2ccc(NC(=O)CCCN(C)C)cc2C(=O)N([C@@H](C)CO)C[C@@H]1C,inactive
23,C[C@@H]1CN([C@@H](C)CO)C(=O)CCCn2cc(nn2)CO[C@H]1CN(C)Cc1ccncc1,inactive
24,O=C(NC1CCCCC1)C(c1ccc2ncccc2c1)N(Cc1ccc2c(c1)OCO2)C(=O)c1ccc2c(c1)OCCO2 (stereo unspecified),inactive

row,Structure (SMILES),outcome
1,CCCCN(C(=O)CCC(=O)Nc1cc(C)on1)C(C(=O)NC1CCCC1)c1ccc(OC)cc1 (stereo unspecified),inactive
2,C#CC(=O)N(c1ccc(OC)c(OC)c1)C(C(=O)NC1CCCC1)c1cccs1 (stereo unspecified),inactive
3,C#CC(=O)N(c1ccc(OC)cc1OC)C(C(=O)NC1CCCC1)c1cccs1 (stereo unspecified),inactive
4,CCCC(C(=O)NC(C)(C)C)N(Cc1ccc(F)cc1)C(=O)c1snc(C(N)=O)c1N (stereo unspecified),inactive
5,C#CC(=O)N(c1cccc(OC)c1)C(C(=O)NC1CCCC1)c1cccs1 (stereo unspecified),inactive
6,COc1ccc(N2C(=O)CC2(/C=C/c2ccccc2OC)C(=O)NC2CCCC2)cc1 (stereo unspecified),inactive
7,CC12CC(c3ccccc3O1)N(C(=O)c1ccc(Br)o1)C(=O)N2c1ccccc1 (stereo unspecified),inactive
8,CCCOc1ccccc1-n1sc2c(c1=S)-c1cc(OC)cc3c1N(C(=O)C3=O)C2(C)C,inactive
9,COc1cccc(-c2nn(-c3ccccc3)cc2CN(C)C(C)c2ccncn2)c1 (stereo unspecified),inactive
10,Cc1c(NC(=O)c2ccccc2NS(=O)(=O)c2ccc(Br)cc2)c(=O)n(-c2ccccc2)n1C,inactive
11,CCOC(=O)C1=C(NC(=O)c2ccc(Br)o2)Nc2ccccc2N=C1,inactive
12,CCCNC(=O)N(C)C[C@H]1Oc2cc(C#CC(C)C)ccc2S(=O)(=O)N([C@@H](C)CO)C[C@H]1C,inactive
13,CC(C)C#Cc1cnc2c(c1)C(=O)N([C@H](C)CO)C[C@H](C)[C@H](CN(C)C(=O)CN1CCOCC1)O2,inactive
14,Cc1cc(-c2ccc(Cl)cc2)n2ncnc2n1,inactive
15,CO[C@@H]1CN(C)C(=O)c2cc(NC(C)=O)ccc2OC[C@H](C)N(C(=O)c2cccnc2)C[C@H]1C,inactive
16,COc1ccc(C2c3c(oc4ccccc4c3=O)C(=O)N2CCN2CCOCC2)cc1OC (stereo unspecified),inactive
17,CCOc1ccc2c(c1)C(C)=CC(C)(C)N2S(=O)(=O)c1ccc(NC(C)=O)cc1,inactive
18,Cn1cnc(S(=O)(=O)N2C[C@@H](O)COC[C@H]3O[C@H](CC(=O)NCc4cc(F)cc(F)c4)CC[C@@H]32)c1,inactive
19,CCn1c(COc2ccc(=O)n(-c3ccccc3)n2)nnc1SCc1ccc(C)cc1,inactive
20,O=S(=O)(Nc1nc2c(s1)CCCC2)c1ccc(F)cc1,inactive
21,CC(C)(C)Cc1nnc(NS(=O)(=O)c2ccc(F)cc2)s1,inactive
22,CC(C)CC#Cc1ccc2c(c1)O[C@@H](CN(C)C)[C@H](C)CN([C@@H](C)CO)S2(=O)=O,inactive
23,Cn1ccc2cc(OCc3ccccc3)ccc21,inactive
24,N=c1sccn1CC(=O)Nc1ccccc1Sc1ccccc1,inactive

row,Structure (SMILES),outcome
1,Cc1cc(C)c(S(=O)(=O)N2CC=C(c3ccccc3)CC2)c(C)c1,inactive
2,COC(=O)c1c(C)oc(C)c1S(=O)(=O)Nc1ccccc1,inactive
3,CCCCCCNC(=O)c1ncn[nH]1,inactive
4,O=C(N[C@@H]1CC[C@@H](CCNS(=O)(=O)c2ccccc2Cl)O[C@@H]1CO)c1ccc(F)cc1,inactive
5,N=C1C(c2nc3ccccc3s2)=C(O)CN1NC(=O)c1ccc([N+](=O)[O-])cc1,inactive
6,O=C(Nc1ccc(OC(=O)c2ccccc2)c(-c2nc3ccccc3s2)c1)c1ccccc1,inactive
7,O=C(NCC1CCCO1)c1cc2c([nH]c3ccccc32)c(-c2cccc(Cl)c2)n1 (stereo unspecified),inactive
8,CNC[C@@H]1OCCCC[C@@H](C)Oc2ccc(NS(=O)(=O)c3ccc(C)cc3)cc2C(=O)N([C@H](C)CO)C[C@@H]1C,inactive
9,COc1cc(Cl)c(S(=O)(=O)N2CC(C)OC(C)C2)cc1Cl (stereo unspecified),inactive
10,O=C(OCc1nc(-c2ccccc2)oc1COC(=O)c1ccco1)c1ccco1,inactive
11,COc1ccc(N(CC(=O)Nc2ccccc2Cl)S(=O)(=O)c2ccc(C)cc2)cc1OC,inactive
12,Cc1cc(Cl)ccc1OCC(=O)Nc1cccc(S(=O)(=O)NC2=NCCCCC2)c1,inactive
13,N#CC1=C(N)Oc2c(ccc3ccccc23)C1c1ccsc1 (stereo unspecified),inactive
14,C[C@H]1CN([C@@H](C)CO)C(=O)c2cc(C#Cc3ccccc3)cnc2O[C@@H]1CN(C)C(=O)c1ccccc1F,inactive
15,c1cncc(CNc2ncnc3ccc(-c4ccoc4)cc23)c1,inactive
16,COC(=O)c1cc(CN2C(=O)c3ccccc3C2=O)c(O)c([N+](=O)[O-])c1,inactive
17,O=C(Nc1nc(-c2ccccn2)cs1)c1ccccc1-n1cnnn1,inactive
18,O=C(c1ccc(CN2CCOCC2)cc1)N1CCN(Cc2ccccc2)CC1,inactive
19,O=C(Nc1ccccc1N1CCOCC1)C1(c2ccc(Cl)cc2)CCC1,inactive
20,C#CCN1C(=O)C(O)(CC(=O)c2ccc(OC)c(OC)c2)c2ccccc21 (stereo unspecified),inactive
21,CC(C)C#Cc1cnc2c(c1)C(=O)N([C@H](C)CO)C[C@H](C)[C@H](CN(C)C(=O)c1ccccn1)O2,inactive
22,CCOc1ccc(N2CC(C(=O)Nc3ccc(S(=O)(=O)NCC4CCCO4)cc3)CC2=O)cc1 (stereo unspecified),inactive
23,COc1ccc(F)cc1CN1CCN(CC(=O)N2CCc3ccccc32)CC1,inactive
24,O=C(c1cccc(N2C(=O)C3C4C=CC(C4)C3C2=O)c1)N1CCCc2ccccc21 (stereo unspecified),inactive

row,Structure (SMILES),outcome
1,C[C@H](CO)N1C[C@H](C)[C@@H](CN(C)C(=O)Nc2ccc(-c3cccs3)cc2)OCc2cnnn2CCCC1=O,inactive
2,CCCc1cn(CC[C@@H]2CC[C@H](NC(=O)Nc3ccc4c(c3)OCO4)[C@@H](CO)O2)nn1,inactive
3,O=c1c2cn(Cc3ccc(F)cc3)c3ccc(F)cc3c-2nn1Cc1ccc(F)cc1,inactive
4,FC(F)(F)c1ccc(Cl)c(-n2c(-c3cc(-c4ccco4)[nH]n3)n[nH]c2=S)c1,inactive
5,C[C@H](CO)N1C[C@H](C)[C@H](CN(C)Cc2ccncc2)OCc2cn(nn2)CCCC1=O,inactive
6,COCC(=O)N1C[C@@H](C)[C@@H](OC)CN(C)C(=O)c2ccc(NC(=O)c3cnccn3)cc2OC[C@@H]1C,inactive
7,CC(=O)n1nc2nc(C)cc(C)c2c1N,inactive
8,CCS(=O)(=O)Nc1ccc2c(c1)C(=O)N(C)C[C@@H](OC)[C@H](C)CN(Cc1ccccn1)[C@@H](C)CO2,inactive
9,O=C(COC(=O)Cc1ccc(S(=O)(=O)N2CCOCC2)s1)NCCc1ccccc1,inactive
10,O=C(O)C1CCCN1S(=O)(=O)c1cc(Cl)ccc1Cl (stereo unspecified),inactive
11,C[C@@H]1CN([C@@H](C)CO)C(=O)CCCn2nncc2CO[C@H]1CN(C)S(=O)(=O)c1ccc(Cl)cc1,inactive
12,CCCCN(CCCC)CCNC(=O)c1ccc2nc(-c3ccccc3NC(C)=O)c(=O)[nH]c2c1,inactive
13,COCCCNC(=O)c1ccc(Cn2c(=O)c3ccccc3n(Cc3ccccc3C)c2=O)cc1,inactive
14,CCCOc1ccc2ccccc2c1/C=C1\SC(=O)NC1=O,inactive
15,Nc1nc(SCC(=O)Nc2ccccc2Sc2ccc(Cl)cc2)n[nH]1,inactive
16,C[C@@H]1CN([C@H](C)CO)C(=O)c2cc(-c3ccccc3)cnc2O[C@H]1CN(C)C(=O)Cc1ccccn1,inactive
17,CN(C)CCNC(=O)c1cccc2c(-c3ccc(F)c(F)c3)coc12,inactive
18,O=C(CSc1nnc(-c2ccco2)n1-c1ccccc1)Nc1c(Cl)cc(Cl)cc1C(=O)O,inactive
19,COC(=O)/C=C/c1cnc2ccccc2c1,inactive
20,CCC(=O)Nc1cccc(C(=O)/C=C/c2ccccc2)c1,inactive
21,O=C(/C=C/c1cccs1)c1ccc(NC(=O)c2cccc(Br)c2)cc1,inactive
22,Cc1ccc2oc(Nc3nc(C)c(C)c(C)n3)nc2c1,inactive
23,CCC(=O)Nc1ccnc(-c2cccnc2)n1,inactive
24,CC(c1ccccc1)N1C(=O)NC(NC(=O)c2cccnc2)(C(F)(F)F)C1=O (stereo unspecified),inactive
